Laboratory results published in PubChem BioAssay (NCATS).
Values joined by “and” are separate entries in the source; they are usually repeats but may differ in a detail not shown here. Equal entries are not always repeated. Results filed as inconclusive are left out. More than one record can exist for a structure, and the calls need not agree. Unmarked numbers belong to inactive results. Active and inactive are the calls of the source. The call rests on the fitted dose curve; in most records, active means well fitted inhibition curve with a large enough effect; inconclusive means small, poorly fitted or top-dose-only effect; inactive means flat fitted curve, though single readings scatter.

system: KB-3-1; assay: Cytotoxic Profiling of Annotated Libraries Using Quantitative High-Throughput Screening (AID 1296008); details: Five cell lines viability, CellTiter-Glo ATP luminescence, 48-72 h; max response: active compounds read low; further: nearly all actives have a fitted effect of over 60% in size
Procedure, shortened: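 Cells exposed to compounds for 48 or 72 hr at 37 degrees Celsius. Viability read as ATP-coupled luminescence with CellTiter-Glo after 10 min at room temperature.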
On the % scale 0 is the no-effect control and ±100 the full control effect; potency means the concentration at half of the fitted maximal effect.

SMILES | Potency | max response
COC(=O)[C@H]1[C@H]2C[C@@H]3c4[nH]c5ccccc5c4CCN3C[C@H]2C[C@@H](OC(=O)c2cc(OC)c(OC)c(OC)c2)[C@@H]1OC | 7.31 µM (active) | -19.2%
CCCCC(CC)COC(=O)CC(C(=O)OCC(CC)CCCC)S(=O)(=O)O (stereo unspecified) | – | -3.48% and -14.8%
CO[C@H](C(=O)[C@@H](O)[C@@H](C)O)C1Cc2cc3cc(O[C@H]4C[C@@H](O[C@H]5C[C@@H](O)[C@H](O)[C@@H](C)O5)[C@@H](O)[C@@H](C)O4)c(C)c(O)c3c(O)c2C(=O)[C@H]1O[C@H]1C[C@@H](O[C@H]2C[C@@H](O[C@H]3C[C@](C)(O)[C@H](O)[C@@H](C)O3)[C@H](O)[C@@H](C)O2)[C@H](O)[C@@H](C)O1 (stereo partly specified) | 1.16 µM (active) | –
CC(=O)OCC(=O)[C@@]1(O)CC[C@H]2[C@@H]3C[C@H](C)C4=CC(=O)C=C[C@]4(C)[C@H]3[C@@H](O)C[C@@]21C | – | 15.9%
CN(C)CC/C=C1/c2ccccc2CSc2ccccc21 | – | -13.6%
